The panel holds about 83,000 compounds, 20% with a hit somewhere; the sample as a whole holds those more often.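 For each line, cells grew in 96-well plates with the test compound present at a single concentration for 48 hours.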 Active and inactive are the calls of the source. Rule for the calls: active = growth percent below 10; inactive = the rest.

The test system of the first test is BT-549 breast. Briefly: NCI-60 one-dose screen, 48 h (100 = growth as untreated, 0 = no growth, -100 = all killed). Conditions: 10 µM unless noted.
For `COc1cc(C(C)=C(c2ccc(OCCN(C)C)cc2)c2ccc(OCCN(C)C)cc2)ccc1F`, the growth was 107% (inactive).
Same read-out and setting: then `CN1CCN(CC#CCn2c3c(c4ccccc42)C[C@]2(C)[C@H]4CC=C5[C@@H]6CC(C)(C)CC[C@]6(C(=O)N6CCOCC6)CC[C@@]5(C)[C@]4(C)CC[C@H]2C3(C)C)CC1`, with 96.2% (inactive); and `COc1cc(/C=C2/C(=O)Nc3ccc(Cl)cc32)ccc1OCc1ccc(Cl)cc1`, with 101% (inactive).
On the same count and under the same terms, then `Cc1[nH]c(C(=O)Nc2ccccc2OCc2cccc(C(=O)NC3CCCNC3)c2)c(Cl)c1Cl` (stereo unspecified), with 98.8% (inactive); and `O=S(=O)(NCCCNc1nccc(-c2[nH]c(-c3ccccc3)nc2-c2ccc(F)c(O)c2)n1)c1ccccc1`, with 112% (inactive); and `COc1ccc(Cn2cc(C#N)c(N)c2C(C)=O)cc1`, with 114% (inactive).
`CC(Nc1ncnc2ccc(-c3cnc4cnccn34)cc12)c1ccccc1` (stereo unspecified): the growth was 47.9% (inactive).
For `O=C(NCCNc1cc(-c2cn(-c3ccccc3)nc2-c2cccc(O)c2)ccn1)Nc1cc(C(F)(F)F)cc(C(F)(F)F)c1`, the growth was 99.4% (inactive).
On the same count and under the same terms, then `C#CCN(C)CCCOc1ccc(NC(=O)CCCCCCC(=O)NO)cc1Cl`, with 44.9% (inactive); and `O=C(CSc1nnc(-c2ccc(Cl)cc2)n1-c1ccccc1)Nc1ccc(Cl)cc1`, with 70.2% (inactive); and `CN1CCN(Cc2ccc(/C=N/Nc3ccnc4cc(Cl)ccc34)cc2)CC1`, with 123% (inactive).
On to `N#Cc1c(-c2cccs2)cc(-c2cnccn2)nc1SCC(=O)N/N=C/c1cccs1`, for which the growth was 42.5% (inactive).
With `CCCCCCN1C=C/C(=C\C(=O)n2ccc3ccccc32)c2ccccc21`, the growth was 65% (inactive).
Consider `CC(C)(C)Nc1nc2c(OCCc3ccccc3)cccn2c1-c1cccc(Oc2ccccc2)c1`, for which the growth is -11% (active).
In the case of `Cn1cc(-c2nnc(N)nc2-c2c[nH]c3ccc(F)cc23)c2cc(Br)ccc21`, the growth is 11.1% (inactive).
Still for that read-out and setting: then `CN1CCN(c2ccc(Nc3nc(NCCCNS(=O)(=O)c4cccc(F)c4)c4sccc4n3)cc2)CC1`, with 42.7% (inactive).
Turning to `CNC(=O)c1cc(-c2ccc(NC(=S)Nc3cccc(C(F)(F)F)c3)cc2)nc2cccnc12`, the growth is 104% (inactive).
`NC(N)=NS(=O)(=O)c1ccc(N=Nc2c(N)nn(-c3ccc([N+](=O)[O-])cc3[N+](=O)[O-])c2N)cc1`: the growth was 123% (inactive).
Consider `N#Cc1c(-c2cccs2)cc(-c2cnccn2)nc1SCC(=O)N/N=C/c1ccncc1`, for which the growth is 113% (inactive).
Take `CCN(CC)c1ccc(/C=N/NC(=O)c2ccc(NS(C)(=O)=O)cc2)cc1`: the growth was 28.4% (inactive).
Consider `CCCCCC[n+]1ccc(SCC(=O)n2ccc3ccccc32)c2ccccc21`, for which the growth was 73.2% (inactive).
On to `O=C(/C=C/c1cccc(F)c1)c1cccc(OCCCOc2cccc(C(=O)/C=C/c3cccc(F)c3)c2)c1`, for which the growth was 72.1% (inactive).
For the compound `NC(=O)n1c(=O)n(-c2cccc(C(F)(F)F)c2)c(=O)c2cc(-c3ccc(F)cc3F)ccc21`, the growth is -12.5% (active).
Take `CCCCCc1ccc(S(=O)(=O)Nc2cc(-c3csc(N)n3)ccc2OC)cc1`: the growth was 102% (inactive).
For `COC(=O)c1cccc(NC2=CC(=O)C(C)=C(C)C2=O)c1`, the growth was 101% (inactive).
Consider `O=C(/C=C/c1cccc(C(F)(F)F)c1)Nc1cccc(C(F)(F)F)c1`, for which the growth was 118% (inactive).

In another test the test system is MDA-MB-435 melanoma. The test is described as above. The conditions noted are these: 10 µM unless noted.
Regarding `O=C1[C@@H]2Cc3c([nH]c4ccccc34)[C@H](c3ccc(Br)cc3)N2C(=O)CN1C1CCN(Cc2c(Cl)cccc2Cl)CC1`, the growth is 100% (inactive).
`O=C1/C(=C/C=C/c2ccco2)SC(=S)N1Cc1ccccc1`: the growth is 92.7% (inactive).
For the compound `O=C(COc1ccc(/C=C2\C(=O)Nc3ccc(Cl)cc32)cc1)Nc1ccc(Cl)cc1`, the growth is 55.6% (inactive).
Regarding `N#C/C(=N\Nc1ccc(F)cc1)C(=O)Nc1cc(-c2ccccc2)nn1-c1ccccc1`, the growth is 6.98% (active).
For `Clc1ccc2c(N/N=C/c3c[nH]c4ccccc34)ccnc2c1`, the growth is -92.9% (active).
As for `CN1CCN(Cc2ccc(NC(=O)c3cncc(C#Cc4cnc5ccc(NCCO)nn45)c3)cc2C(F)(F)F)CC1`, the growth is -6.87% (active).
Consider `C#CCOc1ccc(/C=N/Nc2nc(-c3ccc(OC)cc3)cs2)cc1`, for which the growth is 79.3% (inactive).
As for `Cc1ccc(/C(N)=N/C(N)=N/c2nc3ccccc3s2)cc1`, the growth was 103% (inactive).
Turning to `CC(=O)Nc1cc(N2CCOCC2)c2nc(NC(=O)c3[nH]c(C)c(Cl)c3Cl)sc2c1`, the growth is 59% (inactive).
The same measure, in the same setting: then `CN(C)c1ccc(/C=N/Nc2nc(N/N=C/c3ccc(N(C)C)cc3)nc(N3CCCCC3)n2)cc1`, with 60.4% (inactive).
As for `N#Cc1c(-c2cccs2)cc(-c2cnccn2)nc1SCC(=O)N/N=C/c1ccc(Cl)cc1`, the growth was 103% (inactive).
For `COc1ccc(OC)c(NC(=O)CCCCCCNC(=O)C(O)(O)C(F)(F)F)c1`, the growth was 30.1% (inactive).
For `C/C(=N/N)c1nnn(-c2ccc(Br)cc2)c1C`, the growth was 102% (inactive).
Regarding `CC(C)NC(=O)c1cc(-c2ccc(NC(=O)Nc3ccc(F)c(C(F)(F)F)c3)cc2)nc2cccnc12`, the growth was 91.3% (inactive).
In the case of `COc1cc(C(C)=C(c2ccc(OCCN(C)C)cc2)c2ccc(OCCN(C)C)cc2)ccc1F`, the growth was 108% (inactive).
For the compound `CN1CCN(CC#CCn2c3c(c4ccccc42)C[C@]2(C)[C@H]4CC=C5[C@@H]6CC(C)(C)CC[C@]6(C(=O)N6CCOCC6)CC[C@@]5(C)[C@]4(C)CC[C@H]2C3(C)C)CC1`, the growth was 82.7% (inactive).
Take `COc1cc(/C=C2/C(=O)Nc3ccc(Cl)cc32)ccc1OCc1ccc(Cl)cc1`: the growth was 91.3% (inactive).
On the same count and under the same terms, then `Cc1[nH]c(C(=O)Nc2ccccc2OCc2cccc(C(=O)NC3CCCNC3)c2)c(Cl)c1Cl` (stereo unspecified), with -80.2% (active).
Take `O=S(=O)(NCCCNc1nccc(-c2[nH]c(-c3ccccc3)nc2-c2ccc(F)c(O)c2)n1)c1ccccc1`: the growth is 51% (inactive).
Consider `COc1ccc(Cn2cc(C#N)c(N)c2C(C)=O)cc1`, for which the growth was 104% (inactive).
Still for that read-out and setting: then `CC(Nc1ncnc2ccc(-c3cnc4cnccn34)cc12)c1ccccc1` (stereo unspecified), with 69.1% (inactive); and `O=C(NCCNc1cc(-c2cn(-c3ccccc3)nc2-c2cccc(O)c2)ccn1)Nc1cc(C(F)(F)F)cc(C(F)(F)F)c1`, with 98.4% (inactive).
With `C#CCN(C)CCCOc1ccc(NC(=O)CCCCCCC(=O)NO)cc1Cl`, the growth is -0.594% (active).
Turning to `O=C(CSc1nnc(-c2ccc(Cl)cc2)n1-c1ccccc1)Nc1ccc(Cl)cc1`, the growth was 42.3% (inactive).
`CN1CCN(Cc2ccc(/C=N/Nc3ccnc4cc(Cl)ccc34)cc2)CC1`: the growth was 93.6% (inactive).
Take `N#Cc1c(-c2cccs2)cc(-c2cnccn2)nc1SCC(=O)N/N=C/c1cccs1`: the growth is 51% (inactive).
On the same count and under the same terms, then `CCCCCCN1C=C/C(=C\C(=O)n2ccc3ccccc32)c2ccccc21`, with 84% (inactive); and `CC(C)(C)Nc1nc2c(OCCc3ccccc3)cccn2c1-c1cccc(Oc2ccccc2)c1`, with 19.9% (inactive); and `Cn1cc(-c2nnc(N)nc2-c2c[nH]c3ccc(F)cc23)c2cc(Br)ccc21`, with 3.84% (active).
In the case of `CN1CCN(c2ccc(Nc3nc(NCCCNS(=O)(=O)c4cccc(F)c4)c4sccc4n3)cc2)CC1`, the growth is 14.1% (inactive).
Consider `CNC(=O)c1cc(-c2ccc(NC(=S)Nc3cccc(C(F)(F)F)c3)cc2)nc2cccnc12`, for which the growth is 95.9% (inactive).
As to `NC(N)=NS(=O)(=O)c1ccc(N=Nc2c(N)nn(-c3ccc([N+](=O)[O-])cc3[N+](=O)[O-])c2N)cc1`, the growth was 103% (inactive).
Turning to `N#Cc1c(-c2cccs2)cc(-c2cnccn2)nc1SCC(=O)N/N=C/c1ccncc1`, the growth is 104% (inactive).
Take `CCN(CC)c1ccc(/C=N/NC(=O)c2ccc(NS(C)(=O)=O)cc2)cc1`: the growth is 37.3% (inactive).
For the compound `CCCCCC[n+]1ccc(SCC(=O)n2ccc3ccccc32)c2ccccc21`, the growth was 101% (inactive).
Regarding `O=C(/C=C/c1cccc(F)c1)c1cccc(OCCCOc2cccc(C(=O)/C=C/c3cccc(F)c3)c2)c1`, the growth is 99.8% (inactive).
For `NC(=O)n1c(=O)n(-c2cccc(C(F)(F)F)c2)c(=O)c2cc(-c3ccc(F)cc3F)ccc21`, the growth was 0.406% (active).
Consider `CCCCCc1ccc(S(=O)(=O)Nc2cc(-c3csc(N)n3)ccc2OC)cc1`, for which the growth was 107% (inactive).
In the case of `COC(=O)c1cccc(NC2=CC(=O)C(C)=C(C)C2=O)c1`, the growth was 101% (inactive).
`O=C(/C=C/c1cccc(C(F)(F)F)c1)Nc1cccc(C(F)(F)F)c1`: the growth was 48.5% (inactive).

For the origin of these results see PubChem BioAssay (NCI).
